D2 ag-1 – Beta-Arrestin HTS for Positive Allosteric Modulators of the Human D2 Dopamine Receptor: Agonists. D(2) dopamine receptor (Homo sapiens), P14416. DiscoveRx PathHunter D2 beta-arrestin, luminescence, 90 min; 100% = 57 uM dopamine signal. activation, % (test concentration not listed). 360,000 compounds, 0.084% hits; in the data active = activation above about 40%
Target sequence (P14416 whole entry, looked up): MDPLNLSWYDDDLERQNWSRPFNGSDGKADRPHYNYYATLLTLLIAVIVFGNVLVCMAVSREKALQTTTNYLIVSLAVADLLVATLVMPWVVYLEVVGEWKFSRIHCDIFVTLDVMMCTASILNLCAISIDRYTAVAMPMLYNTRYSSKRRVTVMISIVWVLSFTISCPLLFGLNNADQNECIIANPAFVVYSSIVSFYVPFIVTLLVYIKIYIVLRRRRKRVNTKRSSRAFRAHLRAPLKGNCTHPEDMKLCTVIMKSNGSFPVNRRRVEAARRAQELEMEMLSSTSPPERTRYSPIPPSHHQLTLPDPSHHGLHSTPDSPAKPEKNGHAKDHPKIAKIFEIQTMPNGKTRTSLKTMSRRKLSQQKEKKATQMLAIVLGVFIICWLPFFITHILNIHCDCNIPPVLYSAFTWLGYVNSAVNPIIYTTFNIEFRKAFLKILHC
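Agonist mode: compounds alone added to overnight-plated D2 PathHunter cells for 90 min at 37 C, with 57 uM final dopamine (EC100) defining full response. Beta-arrestin recruitment detected by chemiluminescent reagent, read after 1 h at ambient temperature.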
D2 ag-2 – HTS Assay for Allosteric Agonists of the Human D2 Dopamine Receptor: Primary Screen for Agonists; D(2) dopamine receptor (Homo sapiens), P14416; HEK293 T-REx D2 cells, calcium flux agonist mode; activation, % at 2 µM; 340,000 compounds, 0.53% hits; AID 485358, 2010;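 active = activation over 3 SD above normal in the single-dose calcium agonist read, cut at about 30% in these data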; also: 0% is about no effect
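Tetracycline-induced HEK293 T-REx cells with force-coupled D2 receptor, plated overnight at 30 C, loaded with no-wash calcium dye. After a 10 s baseline, compound was pin-added and calcium flux read kinetically for 180 s; calcium rises flagged agonists.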
D2 antag – HTS Assay for Allosteric Antagonists of the Human D2 Dopamine Receptor: Primary Screen for Antagonists; D(2) dopamine receptor (Homo sapiens), P14416; HEK293 TREx D2 cells, calcium flux, dopamine EC80; inhibition, % at 10 µM; 340,000 compounds, 2% hits; AID 485344, 2010; in the data active = inhibition above about 30%; inactive = below that, where a call was filed; also: 0% is about no effect
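Overnight-induced (tetracycline, 30 C) HEK293 T-REx cells carrying force-coupled D2 receive a no-wash calcium dye, then compound, then EC80 dopamine at 180 s; signals are read kinetically throughout.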
D2 PAM-1 – Beta-Arrestin HTS for Positive Allosteric Modulators of the Human D2 Dopamine Receptor: Potentiators; D(2) dopamine receptor (Homo sapiens), P14416; DiscoveRx D2 beta-arrestin cells, luminescence, 90 min; 100% = 57 uM dopamine signal; potentiation, % (test concentration not listed); 360,000 compounds, 0.23% hits; AID 624464, 2012; in the data active = potentiation above about 50%
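PathHunter D2 cells, attached overnight at 37 deg C, received compound in DMSO plus dopamine at EC20 (50 nM final) for 90 min at 37 deg C. Beta-arrestin recruitment was read as luminescence after 1 h with detection reagent at ambient temperature.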
D2 PAM-2 – HTS Assay for Positive Allosteric Modulators of the Human D2 Dopamine Receptor: Primary Screen for Potentiators; potentiation, % at 10 µM; AID 485347, 2010; D(2) dopamine receptor (Homo sapiens), P14416; HEK293 T-REx D2, calcium flux, EC20 dopamine potentiation; 340,000 compounds, 0.34% hits;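 active = potentiation over 3 SD above the plate norm, cut at about 30% in these data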; also: 0% is about no effect
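Tetracycline-induced HEK293 T-REx cells force-coupled to calcium signalling expressed D2; compounds were pin-added after a 10 s baseline, read kinetically 180 s, then an EC20 dopamine challenge followed with a further 180 s calcium read.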
* hit, by the source's call; u = inconclusive; x = not tested or not shown. An excerpt weighted towards active compounds, which were near 2.4% of everything screened.

SMILES | D2 ag-1 | D2 ag-2 | D2 antag | D2 PAM-1 | D2 PAM-2
C=CCc1ccccc1OCC(O)CN1CCN(c2ccccc2F)CC1 (stereo unspecified) | 1 | 27 | 66* | -37 | -26
Cc1cc(N2CCN(c3ccccc3)CC2)n2ncnc2n1 | -2 | 0 | -7 | -2 | 6
CCOC(=O)c1ccc(NC(=O)C2CCCN(c3ncnc4onc(C)c34)C2)cc1 (stereo unspecified) | x | 0 | x | x | 6
CC1CCCN(c2cc(N(C)CCO)c([N+](=O)[O-])c3nonc23)C1 (stereo unspecified) | -2 | 0 | -7 | -5 | 40*
CCc1ccc(NS(=O)(=O)c2cc(Br)cc3c2N(C(C)=O)CC3)cc1 | x | 1 | x | x | x
COC(=O)c1ccccc1NC(=O)Cn1ncc2c(C)n(Cc3ccc(F)cc3)c(C)c2c1=O | x | 0 | x | x | 1
CCn1c(C)cc(/C=C2/SC(=S)NC2=O)c1C | 0 | 6 | 4 | -11 | 5
CCn1c(SCC(=O)N2CCC(C)CC2)nnc1-c1ccccc1O | x | 0 | x | x | 16
CC(C)(C)c1cc(C(=O)NNC(=O)Nc2cccc(Cl)c2)n(Cc2ccccc2)n1 | -5 | 1 | 50* | -21 | -14
O=C(CCN1C(=O)c2ccccc2S1(=O)=O)N1CCN(c2ccc(F)cc2)CC1 | -6 | 0 | 33* | -3 | -9
CCOC(=O)c1ccc(NS(=O)(=O)c2cc(-c3onc(C)c3C)ccc2C)cc1 | x | -1 | x | x | 2
Nc1cc(=O)nc(SCC(=O)N2CCN(c3ccccc3)CC2)n1-c1ccccc1 | 0 | 13 | 6 | -9 | -2
COC(=O)c1ccc(CN2CCCCC2)cc1 | -4 | 0 | 35* | -30 | -25
CCOc1ccc(NC(=O)Cn2c(=O)c(CNc3ccc(OC)cc3)cc3ccc(OC)cc32)cc1 | x | 0 | x | x | 0
CCNc1ccc(S(=O)(=O)N2CCCCC2)cn1 | 5 | 0 | 33* | -3 | 4
Cc1c(C(=O)N(C)C)sc2c1c(=O)n(-c1ccc(Cl)c(Cl)c1)c(=O)n2Cc1ccc(F)cc1 | x | x | x | x | -11
O=C(NNC(=S)NC(=O)C12CC3CC(CC(C3)C1)C2)c1ccncc1 | -9 | 66* | 18 | -38 | -20
COCCn1c(SCC(=O)Nc2cc(C)on2)nc2cc(Cl)ccc2c1=O | 1 | 0 | 1 | -12 | 72*
COc1ccc(N/C(N)=N/c2nc(C)cc(C)n2)cc1 | -2 | x | x | -5 | x
COC(=O)c1cc(CN2CCN(c3ccccc3C)CC2)ccc1O | -4 | -1 | 58* | -21 | -13
O=c1c2cc(N3CCOCC3)ccc2[nH]c(=S)n1CCCN1CCN(c2ccccc2F)CC1 | x | 70* | 84* | x | -28
O=C(c1cccc2ccccc12)C1CCCN(C(=O)CCc2cnccn2)C1 (stereo unspecified) | 3 | 1 | 0 | -4 | 0
O=C(Nc1ccc(F)c(Cl)c1)c1ccc2c(c1)OCO2 | 0 | 1 | -9 | -3 | -15
CSc1ccc(CN2CCN(CC=C(C)C)C(CCO)C2)cc1 (stereo unspecified) | -4 | 0 | 33* | -12 | -22
COc1ccc(CNC(=O)N2CCc3ccccc3C2)cc1 | -4 | -1 | 34* | -10 | 8
SMILES | D2 ag-1 | D2 ag-2 | D2 antag | D2 PAM-1 | D2 PAM-2
Cc1nc2ccc(S(=O)(=O)N(CC(=O)Nc3ccc(F)cc3F)Cc3ccccc3)cc2s1 | x | 1 | x | x | 3
COc1cccc2c1[C@@H]1CN(CCCCn3c(=O)[nH]c4c(sc5ncc(-c6ccccc6)nc54)c3=O)C[C@@H]1CO2 | -5 | 2 | 56* | -35 | -19
CC(C)(C)c1ccc(/C=N/NC(=O)c2ccccn2)cc1 | -4 | 1 | 3 | -6 | -14
Cc1ncc([N+](=O)[O-])n1Cc1ccccc1F | -1 | -2 | 31* | -1 | -8
COc1ccc(OC)c(CNc2ncnc3onc(-c4ccc(Cl)cc4)c23)c1 | x | -1 | x | x | -4
CCOC(=O)c1cc(S(=O)(=O)N2CCN(Cc3ccccc3)CC2)cn1C | -2 | 0 | -12 | 0 | 2
O=C(COC(=O)c1ccc([N+](=O)[O-])o1)NC1CCCC1 | 8 | x | x | 14 | x
Cc1ccc(S(=O)(=O)N(C)C)cc1NC(=O)COC(=O)C1CCN(S(=O)(=O)c2cccs2)CC1 | -4 | 0 | 35* | -4 | 0
CCN(CC)CCN1C(=O)C(=O)/C(=C(/O)c2ccc(Cl)cc2)C1c1ccncc1 (stereo unspecified) | 2 | 0 | 40* | -6 | 2
Cc1ccc(COC(=O)c2cccc(S(=O)(=O)N3CCCCC3)c2)cc1 | -7 | -1 | -15 | -20 | 13
Clc1ccc(-c2ccc(/C=N/Nc3nncc(-c4ccccc4)n3)o2)cc1 | -3 | 0 | -6 | -7 | -3
CCOc1ccccc1-n1c(SCC(=O)N2CCCC2)nnc1-c1ccc(O)cc1 | 0 | -1 | 2 | -3 | 31*
Cn1c(=O)c2[nH]c(N3CCCCC3)nc2n(C)c1=O | -1 | 0 | -7 | 7 | 4
CCC(C)Oc1cccc(C(=O)Nc2ccccc2N2CCOCC2)c1 (stereo unspecified) | 1 | 0 | -2 | -1 | 3
O=C1CN(C(=O)COc2ccc(Cl)cc2Cl)c2ccccc2N1 | -2 | 1 | 30* | 3 | -4
FC(F)(F)c1cccc(N2CCN(c3ncnc4c3nc3n4CCCC3)CC2)c1 | x | -2 | x | x | 1
CCOC(=O)C1CCCN(C(=O)CSc2ccc(NC(C)=O)cc2)C1 (stereo unspecified) | u | 34* | -8 | 5 | -10
Cc1ccc(C2=NS(=O)(=O)N(C)C(C(=O)Nc3ccc4c(c3)OCO4)=C2)cc1 | 1 | 0 | -33 | -10 | -21
CCOCCCN(C)C1CCN(C(=O)c2oc3ccccc3c2NC(=O)COc2ccc(F)cc2)CC1 | -8 | 1 | 50* | -37 | -26
CCOC(=O)c1cc2c(c(CSc3nc4ccccc4c(=O)n3Cc3ccco3)c1)OCOC2 | -3 | 1 | 31* | -2 | 0
CC(=O)C1=C(C)NC(C)=C(C(C)=O)C1c1cccs1 | -4 | 0 | -10 | 6 | 7
CCCC[n+]1ccn(C2=C([O-])c3ccccc3C(=O)/C2=N\S(=O)(=O)c2ccc(Cl)cc2)c1 | 2 | -1 | 34* | 7 | 5
O=C(O)c1ccc(N=Cc2c(O)ccc3ccccc23)cc1 | 6 | 39* | -5 | 3 | -15
CCOC(=O)c1ccc(CN(Cc2ccc(F)cc2)S(=O)(=O)c2ccc(F)cc2)cc1 | x | 0 | x | x | -1
